Assay results from PubChem BioAssay (EPA / NIEHS).
Records with an inconclusive call do not appear. Calls of active or inactive are those of the source. How the source made its calls, unless noted: active means hit-call score of the fitted dose curve at least 0.9, where 1 is the maximum; inactive means score below 0.9.

How the values were obtained:
[1] = read-out: KRT18 (gene 3875); test: BSK_BE3C_Keratin818: BioMAP Diversity Plus: BE3C Assay for Keratin 818 Biomarker Activity (AID 2284282); conditions: primary human bronchial epithelial cells
In short: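 BE3C: human bronchial epithelial primary cells, 24 h exposure, Keratin 8/18 ELISA; DMSO = negative control/baseline; cytotoxicity by parallel SRB stain (0.1% SRB after 10% TCA fixation, 560 nm).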

[2] = read-out: Matrix Metallopeptidase 9 (MMP9), MMP9 (gene 4318); test: BSK_BE3C_MMP9: BioMAP Diversity Plus: BE3C Assay for Matrix Metallopeptidase 9 (MMP9) Biomarker Activity (AID 2284283); conditions: primary human bronchial epithelial cells
In short: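 Endpoint is the ELISA MMP-9 signal in human primary bronchial epithelial cultures taken 24 h after chemical dosing. DMSO serves as negative control and baseline, with gain-of-signal fitting.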

[3] = read-out: Plasminogen activator inhibitor-1 (PAI1), SERPINE1 (gene 5054); test: BSK_CASM3C_PAI1: BioMAP Diversity Plus: CASM3C Assay for Plasminogen activator inhibitor-1 (PAI1) Biomarker Activity (AID 2284284); conditions: primary human coronary artery smooth muscle cells;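 further: PAI-1 protein level measured by ELISA 24 h after dosing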
[4] = read-out: Monocyte Chemoattractant Protein-1 (MCP1), CCL2 (gene 6347); test: BSK_hDFCGF_MCP1: BioMAP Diversity Plus: hDFCGF Assay for Monocyte Chemoattractant Protein-1 (MCP1) Biomarker Activity (AID 2284285); conditions: primary human foreskin fibroblasts
In short: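 Human foreskin fibroblasts (hDFCGF system) were exposed to compound and secreted MCP-1 was measured by ELISA after 24 hours. Activity was fitted relative to DMSO. Cytotoxicity was checked by SRB total-protein staining in parallel cultures.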

[5] = read-out: Intercellular Adhesion Molecule 1 (ICAM1), ICAM1 (gene 3383); test: BSK_hDFCGF_ICAM1: BioMAP Diversity Plus: hDFCGF Assay for Intercellular Adhesion Molecule 1 (ICAM1) Biomarker Activity (AID 2284287); conditions: primary human foreskin fibroblasts
In short: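 Primary human foreskin fibroblasts (hDFCGF system) dosed with chemical; ICAM-1 quantified by ELISA at 24 h relative to DMSO. Parallel SRB total-protein staining to assess overt cytotoxicity.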

[6] = read-out: TIMP metallopeptidase inhibitor 2 (TIMP2), TIMP2 (gene 7077); test: BSK_hDFCGF_TIMP2: BioMAP Diversity Plus: hDFCGF Assay for TIMP metallopeptidase inhibitor 2 (TIMP2) Biomarker Activity (AID 2284289); conditions: primary human foreskin fibroblasts
In short: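 Primary human foreskin fibroblasts in the hDFCGF system, dosed for 24 h; TIMP-2 level measured by ELISA, fitted in the positive direction against DMSO; cytotoxicity checked in parallel by sulforhodamine B total protein staining.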

[7] = read-out: Thrombomodulin, THBD (gene 7056); test: BSK_LPS_Thrombomodulin: BioMAP Diversity Plus: LPS Assay for Thrombomodulin Biomarker Activity (AID 2284296); conditions: primary human HUVEC with PBMC
In short: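 Human umbilical vein endothelial cells co-cultured with PBMC and stimulated with LPS; cell-surface thrombomodulin measured by ELISA 24 hours after compound. Gain or loss versus DMSO; cytotoxicity checked by SRB staining in parallel cultures.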

[8] = read-out: CD69, CD69 (gene 969); test: BSK_LPS_CD69: BioMAP Diversity Plus: LPS Assay for CD69 Biomarker Activity (AID 2284303); conditions: primary human HUVEC with PBMC
In short: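 Human umbilical vein endothelial cells co-cultured with PBMC under LPS stimulation, chemical exposure 24 h; cell-surface CD69 measured by ELISA and fitted in the positive direction versus DMSO.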

[9] = IUF_NPC2c_oligodendrocyte_migration_120hr: Leibniz Research Institute for Environmental Medicine (IUF) 120-hour Neural Progenitor Cell Migration Assay for Oligodendrocyte Migration (NPC2c) (AID 2284297);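 further: O4-positive oligodendrocyte migration distance divided by radial glia migration distance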
In short: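 Using fetal brain neural progenitor spheres differentiating in N2 medium at 37C, compounds were present for 120 h. Oligodendrocyte migration distance, normalized to radial glia migration, was measured from imaged O4 staining.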

[10] = IUF_NPC2a_radial_glia_migration_120hr: Leibniz Research Institute for Environmental Medicine (IUF) 120-hour Neural Progenitor Cell Migration Assay for Radial Glia Migration (NPC2a) (AID 2284298)
In short: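 Exposure of 0.3 mm primary hNPC spheres runs day 0 to 120 h with a half-volume medium change at day 3. Fixed cells get Hoechst staining; high-content analysis of nuclear positions yields radial glia migration distance per well, compared against DMSO controls.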

[11] = IUF_NPC2a_radial_glia_migration_72hr: Leibniz Research Institute for Environmental Medicine (IUF) 72-hour Neural Progenitor Cell Migration Assay for Radial Glia Migration (NPC2a) (AID 2284299)
In short: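 Migration out of plated human neural progenitor spheres is scored at 72 h as the distance in um from the sphere core edge to the edge of the migration area. Values are the mean of four manual measurements per well, normalised to DMSO.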

[12] = IUF_NPC2b_neuronal_migration_120hr: Leibniz Research Institute for Environmental Medicine (IUF) 120-hour Neural Progenitor Cell Migration Assay for Neuron Migration (NPC2b) (AID 2284300)
In short: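 Fetal human NPC spheres migrate on PDL/laminin during 120 h compound treatment; neuronal migration distance, glia-normalized, scored versus DMSO control.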

[13] = IUF_NPC3_neuronal_differentiation_120hr: Leibniz Research Institute for Environmental Medicine (IUF) 120-hour Neuronal Differentiation Assay (NPC3) (AID 2284301)
In short: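 Primary human fetal neural progenitor spheres (GW 16-19, 0.3 mm) plated on poly-D-lysine/laminin in N2 medium, exposed from day 0 for 120 h with half-medium refresh at day 3. TUBB3+ cells as percent of Hoechst nuclei in migration area; DMSO baseline.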

[14] = IUF_NPC4_neurite_length_120hr: Leibniz Research Institute for Environmental Medicine (IUF) 120-hour Neuronal Morphology Assay for Neurite Length (NPC4) (AID 2284302)
In short: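 Human fetal cortex (GW 16-19) neural progenitor spheres, 0.3 mm, were plated on poly-D-lysine/laminin in N2 differentiation medium and exposed from day 0 for 120 h, half-feeding at day 3. Mean TUBB3+ neurite length (µm) came from skeletonized images, relative to DMSO.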

[15] = IUF_NPC5_oligodendrocyte_differentiation_120hr: Leibniz Research Institute for Environmental Medicine (IUF) 120-hour Oligodendrocyte Differentiation Assay (NPC5) (AID 2284304; active means hit-call score of the fitted dose curve at least 0.9, where 1 is the maximum;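 further: primary human fetal neural progenitor spheres plated to migrate and differentiate; share of O4-positive cells among Hoechst nuclei found by CNN image analysis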)
In short: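 After plating on poly-D-lysine/laminin, fetal-derived hNPC spheres differentiated for 120 h at 37C in compound-containing N2 medium, refreshed by half on day 3. O4 immunostaining over Hoechst nuclei in the migration zone gave oligodendrocyte percentage relative to DMSO.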

[16] = IUF_NPC2-5_cytotoxicity_72hr: Cytotoxicity Assessment at 72 hours in the Leibniz Research Institute for Environmental Medicine (IUF) Neural Progenitor Cell Migration and Differentiation Assay for Cytotoxicity (NPC2-5) (AID 2284306; active means hit-call score of the fitted dose curve at least 0.9, where 1 is the maximum;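 further: LDH release into supernatant measured by resorufin fluorescence marking membrane damage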)
In short: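 Human fetal (GW 16-19) neural progenitor spheres, 0.3 mm, plated on poly-D-lysine/laminin in N2 differentiation medium and exposed from day 0 to 7 concentrations plus solvent control (DMSO ≤0.1%). LDH-dependent resazurin-to-resorufin fluorescence in supernatant at 72 h.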

[17] = IUF_NPC2-5_cytotoxicity_120hr: Cytotoxicity Assessment at 120 hours in the Leibniz Research Institute for Environmental Medicine (IUF) Neural Progenitor Cell Migration and Differentiation Assay (NPC2-5) (AID 2284307; active means hit-call score of the fitted dose curve at least 0.9, where 1 is the maximum)
In short: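 Membrane-integrity loss is quantified by LDH in supernatant after five days of exposure of migrating, differentiating human fetal NPC spheres; seven serially diluted concentrations are tested with DMSO kept at or below 0.1%.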

[18] = IUF_NPC2-5_cell_number_120hr: Cell Number Assessment at 120 hours in the Leibniz Research Institute for Environmental Medicine (IUF) Neural Progenitor Cell Migration and Differentiation Assay (NPC2-5) (AID 2284308);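 further: count of Hoechst-stained nuclei in migration zone around plated human neural progenitor spheres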
In short: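 Seven-point serial dilutions plus solvent control were applied to plated 0.3 mm hNPC spheres at differentiation start, with medium half-replaced at day 3. Nuclei positive for Hoechst in the migration zone were enumerated at 120 h.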

[19] = IUF_NPC2-5_viability_120hr: Viability Assessment at 120 hours in the Leibniz Research Institute for Environmental Medicine (IUF) Neural Progenitor Cell Migration and Differentiation Assay (NPC2-5) (AID 2284312)
In short: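 Human fetal (GW 16-19) neural progenitor spheres of 0.3 mm were plated on poly-D-lysine/laminin in N2 differentiation medium and exposed from day 0 for 120 h, with half-medium refresh at day 3. Viability was read as alamar blue resazurin-to-resorufin fluorescence against DMSO.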

Measured: outcome

Nc1cc([N+](=O)[O-])ccc1O
inactive: [1] | [2] | [3] | [4] | [5] | [6] | [7] | [8]

C=CCOC(=O)CCC1CCCCC1
inactive: [1] | [2] | [3] | [4] | [5] | [6] | [7] | [8]

CC(=O)[C@H]1CC[C@H]2[C@@H]3CC=C4C[C@@H](O)CC[C@]4(C)[C@H]3CC[C@]12C
inactive: [1] | [2] | [3] | [4] | [5] | [6] | [7] | [8]

CN(C)C(=N)N=C(N)N
not listed: [1] | [2] | [3] | [4] | [5] | [6] | [7] | [8]
inactive: all other assays above

CCC(=O)OCc1ccccc1
inactive: [1] | [2] | [3] | [4] | [5] | [6] | [7] | [8]

C[C@H]1C[C@@H]2[C@H]([C@@H](O)C[C@@]3(C)[C@H]2CC[C@]3(O)C(=O)CO)[C@@]2(C)C=CC(=O)C=C12
inactive: [1] | [2] | [3] | [4] | [5] | [6] | [7] | [8]

OC[C@H]1O[C@H](O[C@]2(CCl)O[C@H](CCl)[C@@H](O)[C@@H]2O)[C@H](O)[C@@H](O)[C@H]1Cl
inactive: [1] | [2] | [3] | [4] | [5] | [6] | [7] | [8]
